The list is not random: actives were taken first. Their share in the collection is about 6.5%.
FMDV antiviral – blocks foot and mouth disease virus. FMDV antiviral cell-based qHTS. AID 1159524. 1.2% of 410,000 active. Potency, µM (highest dose often 57.9 µM), for inactives: top-dose activity change, negative = inhibition, actives largely listed as inhibitors; calls by dose curve; tested in HEK293T cells; note: read-out not given here; potency is the fitted concentration of half-maximal effect; nearly all actives have a fitted effect of over 45% in size
HCMV antiviral – blocks human cytomegalovirus replication. HFF cells, HCMV-luciferase reporter, 72 h; hits give low values. AID 1259415. activity change, negative = inhibition, % at 57.5 µM. 4.5% of 410,000 active; in the data active = activity change below about -60%; inconclusive = no clear call, values can overlap the other calls; inactive = above about -39%
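HFF cells seeded 16 h at 37C, treated with compounds, infected with luciferase-reporter HCMV at MOI 1 PFU/cell; luciferase read at 72 h post infection, normalized to buffer-only and Salinomycin controls.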
MARV entry inh – blocks Marburg virus binding to or entry into cells | Marburg virus pseudotyped entry inhibition, cell reporter | Potency, µM (highest dose often 37.8 µM), for inactives: at the top dose activity change, negative = inhibition, usual class: inhibitors | 1.8% of 300,000 active | AID 540276; calls by dose curve; tested in HEK293 cells; note: potency is the fitted concentration of half-maximal effect
Vaccinia Venus – vaccinia inhibition (Venus reporter). Vaccinia virus Venus reporter expression, fluorescence. Potency, µM (highest dose often 36.5 µM), for inactives: at the highest dose activity change, negative = inhibition, actives largely listed as inhibitors. 0.46% of 330,000 active. AID 720580; calls by dose curve; tested in A549 cells; note: potency is the fitted concentration of half-maximal effect; nearly all actives have a fitted effect of over 30% in size
VACV mCherry inh – vaccinia inhibition (mCherry reporter); 0.63% of 310,000 active; AID 720579; Vaccinia virus mCherry reporter infection, fluorescence; Potency, µM (doses to about 36.5 µM), without a hit: at the top dose activity change, negative = inhibition, usual class: inhibitors; calls by dose curve; tested in A549 cells; note: potency is the fitted concentration of half-maximal effect; nearly all actives have a fitted effect of over 35% in size
LASV entry inh – Lassa virus entry inhibition. Lassa virus pseudotype entry inhibition, cell reporter. Potency, µM (series often up to 37.9 µM), for the others: at the top dose activity change, negative = inhibition, hits mostly inhibitors. 1.2% of 300,000 active. AID 540256; calls by dose curve; tested in HEK293 cells; note: potency is the fitted concentration of half-maximal effect; nearly all actives have a fitted effect of over 50% in size
An asterisk follows results filed as active; i = inactive; ? = inconclusive; . = no result shown; [ ] = dose if it differs, or a comment. % is set by controls: 0 for no effect and ±100 for the full control effect.

SMILES	FMDV antiviral	HCMV antiviral	MARV entry inh	Vaccinia Venus	VACV mCherry inh	LASV entry inh
c1ccc(-c2cn3ccccc3n2)cc1	3.9%	93.7	11.2µM*	-5.1%	-7.5%	-15.9%[46.1 µM]
COc1cccc(C(=O)NC(=S)N2CCN(c3ccc(C(F)(F)F)cc3[N+](=O)[O-])CC2)c1	0.0%	-61.9*	7.2%	-19.3%	-20.9%	-14.7%
O=C1C(=O)c2ccccc2C(O)=C1c1cccc([N+](=O)[O-])c1	39.8µM*	-66.3*	5.62µM*	0.3%	-28.8%	3.55µM*
O=C(NCc1ccc2c(c1)OCO2)Nc1ccc(Cl)cc1	33.8%	-1.3	.	.	.	.
O=C(Cn1c(=O)c(=O)n(Cc2ccccc2)c2ccc(Cl)cc21)Nc1cccc(F)c1	-6.8%	45.1	0.794µM*	-9.4%	i	?
CN1CCC(N(C)S(=O)(=O)c2ccc(C(C)(C)C)cc2)CC1	-15.9%	-91.5*	.	.	.	.
COc1ccc(NC(=O)N(Cc2cccs2)Cc2cc3cc4c(cc3[nH]c2=O)OCO4)cc1	.	.	4.9%	.	.	-1.7%
Cc1ccc(NC(=O)Nc2cccc(C)n2)cc1	49.9%	103.8	.	-10.0%	-14.1%	-1.2%[46.1 µM]
Cn1c(=O)c2c3c(sc2n2c(SCC(N)=O)nnc12)C[C@H](C(C)(C)C)CC3	.	.	-0.7%	.	.	.
CCC[C@H]1[C@@H](NS(=O)(=O)c2ccc3ccccc3c2)CC[C@@]23CCCN2C(=O)CCC[C@@H]13	.	-14.3	.	.	.	.
CCOc1ccc(NC(=O)CSc2oc(-c3cccs3)nc2S(=O)(=O)c2ccc(C)cc2)cc1	-6.9%	20.8	-0.7%[46.1 µM]	-14.9%	-23.8%	0.3%[46.1 µM]
CCc1ccccc1N(C)C(=O)Cn1cnc2sc(C)c(S(=O)(=O)N3CCC(C)CC3)c2c1=O	6.8%	4.4	?	-12.8%	-10.8%	?
Cc1ccc(NC(=O)c2ccc(F)c(S(=O)(=O)NCCc3ccccc3)c2)cc1F	2.5%	-74.9*	.	-26.1%	?	?
COc1ccc(CSc2nnnn2-c2ccccc2)cc1	-8.3%	-19.3	-5.0%	-18.7%	.	?
NC(=O)[C@@H]1CCCN1C(=O)c1cc(NC(=O)c2ccccc2)cc2ncn(C3CCCC3)c12	11.6%	.	.	-13.9%	i	.
CC(/C=C1\SC(=O)N(CCCC(=O)O)C1=O)=C\c1ccccc1	0.891µM*	-88.6*	0.501µM*	2.7%	-12.4%	0.794µM*
CC(C)CCNC(=O)[C@@H](c1ccccc1)N1Cc2ccccc2C1=O	42.6%	-1.1	7.6%[46.1 µM]	-0.1%	-2.2%	1.1%[46.1 µM]
CCN(CC)CCCNC(=O)c1ccc2c(Cl)c3c(nc2c1)CCCC3	-25.3%	-88.2*	?	-29.9%	-4.3%	?
O=C(c1ccc(-c2cccc(C(F)(F)F)c2)o1)N1CCCCCCC1	-4.9%	-8.4	-24.4%	-20.0%	-6.4%	-2.5%
COc1ccc(C2/C(=C(\O)c3cccc(OC)c3)C(=O)C(=O)N2c2ccccn2)cc1 (centres undefined)	-20.6%	-106.7*	20.5%	.	.	-4.2%
CCOc1ccc(CNC(=O)c2ccc(Sc3ccc(C)cc3)c(N)c2)cc1OC	?	-62.1*	.	-28.8%	-27.0%	?
O=C(/C=C/c1ccc(C(F)(F)F)cc1)OC(C(=O)NC1CC1)c1ccccc1 (centres undefined)	.	.	.	-7.6%	10.6%	.
Oc1ccccc1N=Nc1nc(-c2ccccc2)c(-c2ccccc2)[nH]1	28.2µM*	-107.0*	1µM*	?	?	1.41µM*
COc1ccc2nc(NC(=O)Nc3ccccc3)sc2c1	16.9%	24.0	?	-28.5%	?	?
Cc1cc(C)c2nc3nc(C)c(C)cc3c(N)c2c1	-13.4%	-98.8*	?	?	?	?
SMILES	FMDV antiviral	HCMV antiviral	MARV entry inh	Vaccinia Venus	VACV mCherry inh	LASV entry inh
CCOc1ccc(C(=O)NC(=S)Nc2ccccc2N2CCC(C)CC2)cc1[N+](=O)[O-]	?	-96.8*	?	-8.9%	.	-23.2%
O=C(/C=C/c1ccc([N+](=O)[O-])s1)N1CCCC1	-7.2%	-31.4	.	12.6µM*	?	.
Cc1cc(C(=O)NCCN2Cc3ccccc3OC(c3ccccc3F)C2)no1 (centres undefined)	-5.7%	.	.	9.9%	-1.3%	.
CCOc1ccc(CC(=O)NC2CC(=O)N(c3ccc(C)c(C)c3)C2)cc1 (centres undefined)	-22.9%	18.7	.	-11.7%[7.34 µM]	-10.4%[7.34 µM]	-25.4%[46.1 µM]
CCCN1CCN(c2ncnc3scc(C4COc5ccccc5O4)c23)CC1 (centres undefined)	?	-38.4	?	-10.6%	-9.5%	?
Cc1cccc(C)c1N=CN1c2ccccc2-n2cccc2C1c1ccccc1 (centres undefined)	.	-4.5	.	.	.	.
CN(CCc1ccccc1)C(=O)c1ccc(NC(=O)Cc2ccc(NC(=O)C3CCN(C(=O)C4CCCCC4)CC3)cc2)cc1	-28.0%	-60.4*	.	-22.7%	?	.
CN(c1ccc(C(=O)Nc2ccc(F)cc2F)cc1)S(=O)(=O)c1ccccc1	?	-32.7	-26.6%	-26.3%	-5.4%	11.2µM*
O=C(C1CCCCC1)N(Cc1cccnc1)c1nc2c(F)cc(F)cc2s1	-16.8%	0.0	.	0.6%	-7.5%	-1.8%[46.1 µM]
C[C@@H](c1ccccc1)N1C[C@H](COCc2ccccc2)Oc2cc(N3CC[C@H](N(C)C)C3)ccc2S1(=O)=O	11.9%	-60.5*	.	-10.1%	13.0%	.
O=C1Nc2ccc(C(=O)c3ccco3)cc2/C1=C/c1cc(Cl)c(O)c(Cl)c1	.	.	.	.	.	3.15µM*
O=C(Cn1nc(-c2nn(CC(=O)c3ccccc3)c3[n+]2CCCCC3)[n+]2c1CCCCC2)c1ccccc1	0.3%	24.4	0.1%[46.1 µM]	0.5%[7.34 µM]	i[7.34 µM]	5.9%
CC(C)(C)c1ccc(C(=O)Nc2ccc(N3CCOCC3)cc2)cc1	.	-78.5*	?	-29.8%	-16.5%	-28.3%
Cc1ccc(OCc2nc3ccccc3n2CCOc2ccc(Cl)cc2)cc1	-21.6%	-35.5	?	-21.6%	-27.9%	-2.8%[46.1 µM]
Fc1ccc(CNc2ncnc3c2c(-c2ccccc2)cn3-c2ccccc2)cc1	?	-0.3	.	-8.5%	i	18.5%[46.1 µM]
CC(C)(C)n1nnnc1C(c1cccs1)N(Cc1ccc(Cl)cc1)CC1CCCO1 (centres undefined)	?	-69.6*	?	?	11.2µM*	?
COCC(=O)N1CCC[C@@]2(CCN(Cc3ccccc3)C2)C1	-2.8%	.	.	.	.	.
CCC(C(=O)NC1CCCC1)N(Cc1ccccc1Cl)C(=O)c1snc(C(N)=O)c1N (centres undefined)	-8.4%	-6.3	?	-15.7%	-1.3%	.
CCCCN(CC)c1nc(-c2ccncc2)nc2ccccc12	25.1µM*	-94.7*	?	-26.4%	-28.0%	0.4%
CC(=O)Nc1ccc(SC[C@H](Cc2ccccc2)N2CC[C@@H](N)CCC2=O)cc1	.	.	.	-3.9%	-7.2%	.
COc1cccc(NC(=O)CCc2nc(-c3ccc(C(C)(C)C)cc3)no2)c1	?	-82.1*	?	-1.9%	0.8%	?
Nc1ccc2c(c1)C(=NO)c1cc([N+](=O)[O-])ccc1-2	-19.0%	-84.9*	?	199.1%	?	1.7%
CC(C)C[C@H]1COc2cc(N3CCCC3)ccc2S(=O)(=O)N1	.	-24.9	?	.	.	.
Cc1ccc(-c2nnc(Nc3ccccc3)o2)cc1	.	?	1.64µM*	-14.1%	i	?
O=C(O)c1cccc(NC(=O)c2ccc(COc3ccc(Cl)cc3)cc2)c1	41.0%	29.2	.	.	.	.
